Activity calls are given as the source filed them. A call without a number means that no potency is given here. Calls follow the shape of the dose curve; as a rule, active = well fitted curve in the direction sought with a large enough effect; inconclusive = small, poorly fitted or top-dose-only effect, or another doubt; inactive = no such curve, though single readings can be large or run the other way. Residues, ends and D or L forms follow the SMILES beside them. *: point of attachment. Cbz = O=C(OCc1ccccc1)*

The experiment deals with Guanine nucleotide-binding protein G(i) subunit alpha-1 (Homo sapiens) (UniProt P63096). The experiment in a line: qHTS Assay for Inhibitors of RGS12 GoLoco Motif Activity (Green Fluorophore) (AID 879).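 Also: negative values mean loss of peptide binding seen as reduced polarization.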 To be noted: Galphai1/FITC-RGS12 GoLoco peptide, fluorescence polarization; series mostly up to 57.1 µM. The text has this: Assay Overview: NIH Molecular Libraries Screening Centers Network [MLSCN] NIH Chemical Genomics Center [NCGC] MLSCN Grant: NS053754-01 Assay Provider: Siderovski, David P, University of North Carolina at Chapel Hill G-protein-coupled receptors (GPCRs) are major targets for drug discovery. The regulator of G-protein signaling (RGS)-protein family has important roles in GPCR signal transduction. RGS proteins contain a conserved RGS-box, which is often accompanied by other signaling regulatory elements. RGS proteins accelerate the deactivation of G proteins to reduce GPCR signaling; however, some also have an effector function and transmit signals. Combining GPCR agonists with RGS inhibitors should potentiate responses, and could markedly increase the agonist's regional specificity. The diversity of RGS proteins with highly localized and dynamically regulated distributions in brain makes them attractive targets for pharmacotherapy of central nervous system disorders. […] A complex of Gai1 and fluorescently labeled G-alpha-binding peptide (the "GoLoco motif") derived from RGS12 is incubated with library members. Inhibitors of the binding are detected by a decrease in the fluorescence polarization (FP) of the fluorophore. Protein was supplied by Prof. David Siderovski, University of North Carolina at Chapel Hill.
Guanine nucleotide-binding protein G(i) subunit alpha-1 (Homo sapiens), sequence (P63096 whole entry, looked up): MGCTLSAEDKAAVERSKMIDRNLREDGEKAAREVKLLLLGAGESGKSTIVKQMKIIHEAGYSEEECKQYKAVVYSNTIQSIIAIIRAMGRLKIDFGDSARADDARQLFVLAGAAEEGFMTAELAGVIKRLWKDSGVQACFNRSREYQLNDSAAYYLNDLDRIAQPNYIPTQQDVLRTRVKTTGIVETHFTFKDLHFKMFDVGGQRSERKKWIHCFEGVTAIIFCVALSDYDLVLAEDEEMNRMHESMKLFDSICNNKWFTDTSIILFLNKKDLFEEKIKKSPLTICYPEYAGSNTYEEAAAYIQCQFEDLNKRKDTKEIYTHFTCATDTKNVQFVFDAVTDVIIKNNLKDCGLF
Assay Protocol: Reagents/Controls: Assay Buffer: 10 mM Tris-HCl, 150 mM NaCl, 0.1 mM GDP (prepared fresh), and 0.05% NP40 at pH 7.5. […] 10 nM FITC labeled peptide/50 nM protein in columns 1, 2, 5 - 48. Titration of unlabeled peptide control ([H][…][NH2], custom synthesized and HPLC-purified by Tufts University Core Facility) from 10 mM, then 1:2 dilution, 16-point in duplicate, pin-transferred to column 2, rows 1 to 32. Column 1 is neutral. FITC-labeled RGS12-GoLoco peptide was custom-synthesized and HPLC-purified by Michael Berne of Tufts University Assay Steps. Four uL of reagents were dispensed to 1536-well Greiner black solid-bottom plates. Compounds and controls (23 nL) were transferred via Kalypsys PinTool. The plates were incubated for 10 min at room temperature, and then read on ViewLux (Perkin-Elmer) High-throughput CCD imager using FITC polarization filter sets for the fluorescein-labeled decapeptide probe.During dispense, reagent bottles were kept submerged into 4 deg C water bath and all liquid lines were covered with aluminum foil to minimize probe and protein degradation. All screening operations were performed on a Kalypsys robotic system (Kalypsys, Inc., San Diego, CA) containing one RX-130 and two RX-90 anthropomorphic robotic arms.
Background: In qHTS, concentration-response curves come from the screen itself.
On to `O=C(N[C@@H](Cc1ccccc1)C(=O)CCl)OCc1ccccc1`, for which the Potency entry was “inactive”.
With `O=c1[nH]c2ccccc2c2ccccc12` the entry was “inactive”; with `O=C(O)C1=CCNCC1`, “inactive”.
As for `O=C(O)c1cccnc1C(=O)O`, the Potency result was “inactive”.
As for `O=C(O)/C(=C/c1c(C(=O)O)[nH]c2cc(Cl)cc(Cl)c12)c1ccccc1`, the Potency entry was “inactive”.
On to `NC(N)=NC(N)=Nc1cccc(Cl)c1`, for which the Potency result was “inactive”.
As for `Cc1ccc([N+](=O)[O-])cc1S(=O)(=O)N(C)C`, the Potency entry was “inactive”.
With `Nc1ncnc2c1ncn2C1CCCC1` the entry was “inactive”; with `CNC(=O)c1cc2c(cn1)[nH]c1ccccc12`, “inactive”; with `CCCn1c(=O)c2c(ncn2C)n(CCC)c1=O`, “inactive”.
In the case of `CCSC(=N)N` it was “inactive”.
As to `Cc1nc2c(OCc3ccccc3)cccn2c1CC#N`, the Potency entry was “inactive”.
`NCCNS(=O)(=O)c1cccc2c(Cl)cccc12`: the Potency result was “inactive”.
With `O=C(O)c1ccccc1Nc1cccc(OCc2ccc3ccccc3n2)c1`, the Potency entry is “inactive”.
With `N[C@@H](Cc1c[nH]c2ccccc12)C(=O)O`, the Potency result is “inactive”.
In the case of `CN(C)S(=O)(=O)c1ccc2c(c1)/C(=C/c1cc3c([nH]1)CCCC3)C(=O)N2`, the Potency result was “inactive”.
On to `Cc1cc2c(cc1Cl)N(C(=O)Nc1ccnc3ccccc13)CC2`, for which the Potency entry is “inactive”.
Turning to `Cc1ccc2c(c1)C(N1CCN(C)CC1)=Nc1cccnc1N2`, the Potency entry was “inactive”.
As to `COc1ccc(C(=O)NCc2cccnc2)cc1C(=O)NCc1cccnc1`, the Potency entry is “inactive”.
In the case of `Cc1nc(N=Nc2cc(S(=O)(=O)O)c3cc([N+](=O)[O-])cc(S(=O)(=O)O)c3c2)c(COP(=O)(O)O)c(C=O)c1O`, the Potency result was “inactive”.
As to `Nc1ccc(-c2ccc3ccccc3n2)cc1`, the Potency result is “inactive”.
With `Nc1ccc(-c2nc3ccc(-c4nc5ccc(N)cc5[nH]4)cc3[nH]2)cc1`, the Potency result was “inactive”.
As for `CCCCOC(=O)NS(=O)(=O)c1sc(CC(C)C)cc1-c1ccc(Cn2c(CC)nc3c(C)cc(C)nc32)cc1`, the Potency result was “inactive”.
In the case of `N=C(N)SCCc1cnc[nH]1`, the Potency entry is “inactive”.
With `COc1cc(/C=C(\C#N)C(=O)c2ccc(O)c(O)c2)cc(I)c1O`, the Potency result is “inactive”.
On to `Cn1ccnc1`, for which the Potency result is “inactive”.
In the case of `COc1ccccc1N1CCN(CCCCN2C(=O)c3ccccc3C2=O)CC1`, the Potency entry was “inactive”.
As for `N=C(N)c1ccc(OCCCCCOc2ccc(C(=N)N)cc2)cc1` (tested in a mixture with another compound), the Potency entry was “inactive”.
`CCN(c1nc(N)c(C(=O)N=C(N)N)nc1Cl)C(C)C`: the Potency result is “inactive”.
With `O=c1[nH]c2cc(Cl)ccc2c(O)c1-c1ccc(Oc2ccccc2)cc1`, the Potency entry is “inactive”.
`CCN(CC)CCOC(=O)c1cc(Cl)c(N)cc1OC`: the Potency result was “inactive”.
Take `O=c1onc2n1-c1cc(Br)ccc1OC2`: the Potency result was “inactive”.
Consider `NC/C=C\C(=O)O`, for which the Potency result was “inactive”.
With `CC(C)Cn1c(=O)n(C)c(=O)c2[nH]cnc21` the entry was “inactive”; with `COc1ccc(NC(=O)c2ccc(-c3ccc(-c4noc(C)n4)cc3C)cc2)cc1N1CCN(C)CC1`, “inactive”; with `CCCC(=O)NCCc1c2n(c3ccc(OC)cc13)CCCc1ccccc1-2`, “inactive”.
Take `CC(C)[C@H](NC(=O)OCc1ccccc1)C(=O)N[C@H](C=O)Cc1ccccc1` (Cbz-Val-Phe-aldehyde): the Potency result was “inactive”.
With `O=c1[nH]c(=O)c2nc3ccccc3nc2[nH]1` the entry was “inactive”; with `N=C(N)SCCN`, “inactive”.
On to `c1ccc2c(c1)CC(N1CCN(c3cccc4c3OCCO4)CC1)C2`, for which the Potency entry was “inactive”.
